Test [1] can be described thus: Human pregnane X receptor (PXR) small molecule agonists, qHTS cell viability counter screen (AID 1346977). Further: nearly all actives have a fitted effect of over 50% in size. Further: potency means the concentration at half of the fitted maximal effect. In a few lines: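 In each well, the PXR reporter HepG2 line was checked for viability: CellTiter-Fluor reagent added 23hr post-dosing, fluorescence read after 1hr incubation at 37C.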
In general terms: In qHTS, concentration-response curves come from the screen itself.

A short description of test [2]: Caspase-3/7 induction in HepG2 cells by small molecules, qHTS assay (AID 1346978). Further: nearly all actives have a fitted effect of over 15% in size. In a few lines: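 Wild-type HepG2 cells (2,000/well) were settled 5 h at 37 C, 5% CO2, then exposed to compounds in DMSO for 17 h. Caspase-3/7 activity was read by luminescence 30 min after adding Caspase-Glo 3/7 reagent at room temperature.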
Test [3] can be described thus: Caspase-3/7 induction in CHO-K1 cells by small molecules, qHTS cell viability counter screen (AID 1346979). Further: nearly all actives have a fitted effect of over 35% in size. Further: potency means the concentration at half of the fitted maximal effect. The gist of the method:
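Following a 5hr settling period, CHO-K1 cells at 1,500 per well received DMSO-dissolved compounds. Cell viability was quantified 16hr later by CellTiter-Fluor fluorescence, measured after 1hr with reagent at 37C.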

The nature of test [4]: Caspase-3/7 induction in CHO-K1 cells by small molecules, qHTS assay (AID 1346980). Further: nearly all actives have a fitted effect of over 15% in size. The gist of the method:
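Wild-type cells were seeded at 1,500 per well and settled 5 hr at 37 C, 5% CO2, then exposed to DMSO-dissolved compounds for 17 hr. Caspase-Glo 3/7 reagent was added, and luminescence was read after 30min at room temperature.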

The nature of test [5]: Caspase-3/7 induction in HepG2 cells by small molecules, qHTS cell viability counter screen (AID 1346981). Further: nearly all actives have a fitted effect of over 30% in size. Further: potency means the concentration at half of the fitted maximal effect. The gist of the method:
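Cell viability is measured as a cytotoxicity counter screen alongside the Caspase-Glo 3/7 readout in identical wells. Wild-type HepG2 cells are treated with test compounds for 16 hr at 37 C before CellTiter-Fluor addition and a 1-hr incubation.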

Test [6] deals with Nuclear receptor subfamily 1 group I member 2 (Homo sapiens) (UniProt O75469). Description: Human pregnane X receptor (PXR) small molecule agonists, qHTS assay (AID 1346982). Further: nearly all actives have a fitted effect of over 35% in size. Further: potency means the concentration at half of the fitted maximal effect. In a few lines: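 Cells: HepG2 stably carrying PXR-Luc. Medium held 5% charcoal-stripped FBS. Compounds in DMSO added after 5 hr plating, incubated 24 hr, then luminescence quantified with ONE-Glo.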
For test [7], the target named is Cytochrome P450 2D6 (Homo sapiens) (UniProt P10635). Nature of the test: Cytochrome P450 Family 2 Subfamily D Member 6 (CYP2D6) small molecule antagonists: luciferase reporter qHTS assay (AID 1671196). Further: nearly all actives have a fitted effect of over 50% in size. Further: potency means the concentration at half of the fitted maximal effect. The gist of the method: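 Enzyme and proluciferin substrate were first combined with test chemical for 10 min at room temperature. Adding NADPH regeneration solution started a 1 h reaction, stopped with luciferin detection reagent and read by luminescence 20 min later.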
Background: Reporter assays use an easily measured gene product as a stand-in for the process of interest.

In test [8] the target is Nuclear receptor subfamily 1 group I member 2 (Rattus norvegicus) (UniProt Q9R1A7). Description: Rat pregnane X receptor (rPXR) activation by small molecules, qHTS assay (AID 1346983). Further: nearly all actives have a fitted effect of over 20% in size. As to conditions: rPXR luciferase reporter cells, One-Glo luminescence, 24 h; max activation: stronger effect = higher value. In a few lines: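 Cell-based rPXR luciferase reporter assay, 2,000 cells per well, rested 5hr at 37 C before compound addition in DMSO, then 24 hr at 37 C. One-Glo reagent was added and luminescence read after 30 min at room temperature.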

For test [9], the target named is Nuclear receptor subfamily 1 group I member 2 (Homo sapiens) (UniProt O75469). Nature of the test: CYP3A4 induction through human pregnane X receptor (PXR) by small molecules, qHTS assay (AID 1346984). Further: nearly all actives have a fitted effect of over 40% in size. In a few lines: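 Quantitative HTS in DPX-2 cells, i.e. HepG2 transfected with PXR response element and CYP3A4-promoter luciferase. Compounds in DMSO incubated 24hr at 37C; then P450-Glo CYP3A4 substrate, 3uM final, 3hr; One-Glo luminescence.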

Test [10] shares this target. Description: Human pregnane X receptor (PXR) activation by small molecules, qHTS assay (AID 1346985). Further: nearly all actives have a fitted effect of over 40% in size. The gist of the method: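 DPX-2 cells (HepG2 co-transfected with a PXR response element and a CYP3A4-promoter luciferase construct) were seeded at 2,000 per well, rested 5 hr at 37C, then exposed to DMSO-dissolved compounds for 24 hr. Activation was read as luciferase luminescence.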

A number with no mark means an inactive call. Results filed as inconclusive are left out. Activity calls are given as the source filed them. The call rests on the fitted dose curve; in most records, active means well fitted curve in the direction sought with a large enough effect in the repeat runs; inconclusive means weak or mixed curves; inactive means no such curve, though single readings can be large; an effect the other way counts as inactive or inconclusive.
On the % scale 0 is the no-effect control and ±100 the full control effect.

Cytochrome P450 2D6 (Homo sapiens), sequence (P10635 whole entry, looked up): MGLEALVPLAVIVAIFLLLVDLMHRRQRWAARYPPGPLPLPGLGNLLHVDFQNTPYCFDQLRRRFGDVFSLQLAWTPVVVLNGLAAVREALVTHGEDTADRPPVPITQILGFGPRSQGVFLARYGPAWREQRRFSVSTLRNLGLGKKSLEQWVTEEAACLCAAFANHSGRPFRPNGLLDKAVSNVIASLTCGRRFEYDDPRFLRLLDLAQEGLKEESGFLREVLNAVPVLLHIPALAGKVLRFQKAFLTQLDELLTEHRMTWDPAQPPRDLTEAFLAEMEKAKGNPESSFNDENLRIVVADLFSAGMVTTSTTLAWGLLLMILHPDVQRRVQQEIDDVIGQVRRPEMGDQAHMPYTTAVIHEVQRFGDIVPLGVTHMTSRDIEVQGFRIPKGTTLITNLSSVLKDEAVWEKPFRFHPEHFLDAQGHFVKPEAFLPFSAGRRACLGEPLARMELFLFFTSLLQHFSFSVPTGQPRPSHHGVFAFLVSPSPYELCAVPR
Nuclear receptor subfamily 1 group I member 2 (Rattus norvegicus), sequence (Q9R1A7 whole entry, looked up): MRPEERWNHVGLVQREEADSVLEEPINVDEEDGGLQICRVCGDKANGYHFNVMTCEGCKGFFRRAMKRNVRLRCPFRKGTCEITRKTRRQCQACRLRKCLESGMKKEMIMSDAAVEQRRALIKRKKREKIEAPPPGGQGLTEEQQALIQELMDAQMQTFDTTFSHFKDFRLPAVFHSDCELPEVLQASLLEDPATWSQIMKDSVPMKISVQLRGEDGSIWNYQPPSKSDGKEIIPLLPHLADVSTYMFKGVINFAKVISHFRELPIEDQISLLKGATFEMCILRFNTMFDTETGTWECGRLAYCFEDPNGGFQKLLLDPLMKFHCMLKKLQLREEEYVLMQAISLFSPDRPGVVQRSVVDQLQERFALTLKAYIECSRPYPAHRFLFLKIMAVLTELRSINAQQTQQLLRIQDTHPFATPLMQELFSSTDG
Nuclear receptor subfamily 1 group I member 2 (Homo sapiens), sequence (O75469 whole entry, looked up): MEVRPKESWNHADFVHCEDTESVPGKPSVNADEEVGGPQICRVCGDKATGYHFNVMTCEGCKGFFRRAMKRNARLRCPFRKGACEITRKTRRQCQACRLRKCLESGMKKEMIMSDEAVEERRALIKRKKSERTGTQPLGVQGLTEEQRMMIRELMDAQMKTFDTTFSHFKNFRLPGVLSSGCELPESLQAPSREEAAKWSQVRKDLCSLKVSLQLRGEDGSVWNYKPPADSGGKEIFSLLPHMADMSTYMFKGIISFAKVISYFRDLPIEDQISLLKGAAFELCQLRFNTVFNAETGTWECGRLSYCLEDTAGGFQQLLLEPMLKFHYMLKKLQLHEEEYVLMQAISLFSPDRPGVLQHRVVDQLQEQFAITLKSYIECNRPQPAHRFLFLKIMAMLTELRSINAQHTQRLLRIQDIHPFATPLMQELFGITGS

Turning to `O=C(C(Cl)Cl)N1CCOC12CCCCC2`, the Potency in test [1] is 61.1 µM (active); in test [3], 61.1 µM (active); in test [5], 61.1 µM (active); in [6] it was 34.4 µM (active). In addition, the Potency entry in [2] and in [7] was “inactive” throughout. The compound was called inactive in test [4].

Turning to `NC/C=C/C(=O)O`, the Potency entry in test [1], in [2], in [3], in [5], in test [9] and in test [10] was “inactive” in each case. Further, the Potency result in [7] is “inactive”. Also, in [4], the compound was called inactive. Besides, the max activation in [8] is -4.44%.

On to `CC(C)(C)c1ccc(OC(=O)c2ccccc2O)cc1`, for which the Potency result in test [1], in test [2], in test [3], in test [5] and in test [7] was “inactive” throughout. In [4], the compound was called inactive.

Take `Cc1ccc(C)c(N)c1`: the Potency result in test [1], in test [2], in test [3], in test [5] and in [6] was “inactive” each time. For the same compound, the call in test [4] was inactive. Moreover, the Potency in test [7] is 20 µM (active).

Consider `FC(F)(F)C(F)(F)C(F)(F)C(F)(F)C(F)(F)C(F)(F)C(F)(F)C(F)(F)Br`, for which the Potency result in test [1], in [2], in [3], in test [5], in [9] and in test [10] was “inactive” in each case. Also, the Potency result in [7] was “inactive”. Also, in test [4], the outcome was inactive. In addition, in [8], the max activation was -2.79%.

`C=CCCCCCCCCO`: the Potency entry in [1], in test [2], in test [3], in test [5], in [6] and in test [7] was “inactive” throughout. The compound was called inactive in test [4].

With `CC(C)OC(C)C`, the Potency entry in test [1], in [2], in test [3], in [5] and in [7] was “inactive” throughout. In addition, the compound was called inactive in test [4].

Regarding `CCN[C@H]1CN(CCCOC)S(=O)(=O)c2sc(S(N)(=O)=O)cc21`, the Potency entry in test [1], in [2], in [3], in test [6], in test [9] and in test [10] was “inactive” each time. Moreover, in [7], the Potency result was “inactive”. Also, the compound was classed as inactive in test [4]. In test [8], the max activation was -3.62%.

For `CN1[C@@H]2CC[C@H]1CC(OC(=O)c1c[nH]c3ccccc13)C2` (stereo partly specified), the Potency entry in [1], in test [2], in test [3] and in test [5] was “inactive” throughout. Moreover, the outcome in [4] was inactive. Besides, the Potency in test [7] is 15.5 µM (active).

Consider `CCOC(=O)CS`, for which the Potency entry in [1], in [2], in test [3], in test [5], in test [6] and in test [7] was “inactive” in each case. Also, in test [4], the outcome was inactive.

Turning to `CC(C)(C)C1CCCCC1=O` (stereo unspecified), the Potency entry in test [1], in test [2], in test [3], in test [5], in test [6] and in [7] was “inactive” in each case. The compound was classed as inactive in [4].

Turning to `OCc1ccccc1O`, the Potency entry in test [1], in [2], in test [3], in test [5], in test [9] and in test [10] was “inactive” throughout. The Potency result in test [7] was “inactive”. Besides, the compound was classed as inactive in test [4]. Also, the max activation in test [8] was 11.7%.

With `CC(=O)Nc1ccc(C)c(Cl)c1`, the Potency result in test [1], in test [2], in [3], in [5] and in test [7] was “inactive” each time. In addition, the outcome in test [4] was inactive.

For the compound `O=C1CCCCC1C1CCCCC1` (stereo unspecified), the Potency result in test [1], in test [2], in test [3], in test [6] and in test [7] was “inactive” in each case. Also, the compound was classed as inactive in test [4].

With `COC(=O)N[C@H](C(=O)N[C@@H](Cc1ccccc1)[C@@H](O)CN(Cc1ccc(-c2ccccn2)cc1)NC(=O)[C@@H](NC(=O)OC)C(C)(C)C)C(C)(C)C`, the Potency entry in test [1], in test [2], in [3] and in [7] was “inactive” throughout. The compound was classed as inactive in test [4].

In the case of `Clc1cccc(-c2cc(Cl)cc(Cl)c2)c1`, the Potency result in test [1], in test [2], in [3] and in test [7] was “inactive” throughout. The result in test [4] was inactive. Also, the Potency in test [6] is 59 µM (active).

For the compound `Cc1ccc(C=O)s1`, the Potency result in test [1], in test [2], in test [3], in test [6] and in test [7] was “inactive” throughout. Also, the compound was called inactive in test [4].

`CCCN(CCC)C(=O)C(CCC(=O)O)NC(=O)c1ccccc1` (stereo unspecified): the Potency entry in test [1], in test [2], in test [3], in [9], in [10] and in test [7] was “inactive” in each case. In test [4], the compound was classed as inactive. For the same compound, the max activation in test [8] was 0.444%.

For the origin of these results see PubChem BioAssay (Tox21).
